Bioassay records deposited in PubChem by National Center for Advancing Translational Sciences (NCATS).
In the library only some 7.9% were active in any assay of this set; here they are far more common.
HCV inhibitor – qHTS Assay for Inhibitors of Hepatitis C Virus (HCV). Potency, µM (doses to about 41.8 µM), hits mostly inhibitors. Huh7.5.1 HCVcc-Cre infection, luciferase reporter, 44 h. hit rate 3.4% among 340,000; active = well fitted inhibition curve with a large enough effect; inconclusive = small, poorly fitted or top-dose-only effect, or another doubt; inactive = no such curve, though single readings can be large or run the other way
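Reporter virus HCVcc-Cre (~0.5 moi) infects cells exposed to compound; seeding density 1,000 cells/well with 4 h settling beforehand. Luminescence, 15 sec read, taken 44 h post-infection following a 15 min RT substrate incubation.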
LASV entry inh – qHTS for Inhibitors of binding or entry into cells for Lassa Virus; hit rate 1.2% among 300,000; AID 540256, 2011; Potency, µM (titrated, usually from 37.9 µM), actives largely listed as inhibitors; Lassa virus pseudotype entry inhibition, cell reporter; calls by dose curve; tested in HEK293 cells; note: nearly all actives have a fitted effect of over 50% in size
FMDV antiviral – High Throughput Screening for Foot and Mouth Disease Virus Antivirals; AID 1159524, 2015; FMDV antiviral cell-based qHTS; Potency, µM (series often up to 57.9 µM), hits mostly inhibitors; hit rate 1.2% among 410,000; calls by dose curve; tested in HEK293T cells; note: read-out not given here; nearly all actives have a fitted effect of over 45% in size
Marburg entry inh – qHTS for inhibitors of binding or entry into cells for Marburg Virus | Marburg virus pseudotyped entry inhibition, cell reporter | hit rate 1.8% among 300,000 | Potency, µM (series often up to 37.8 µM), actives largely listed as inhibitors | AID 540276, 2011; calls by dose curve; tested in HEK293 cells
HCMV inh – qHTS Assay for inhibitors of the human cytomegalovirus (HCMV) | hit rate 4.5% among 410,000 | activity change, negative = inhibition, % at 57.5 µM | HFF cells, HCMV-luciferase reporter, 72 h; active compounds read low | AID 1259415, 2018; in the data active = activity change below about -60%; inconclusive = no clear call, values can overlap the other calls; inactive = above about -39%
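After 16 h attachment at 37C, HFF cells received test compound and HCMV-luciferase (1 PFU/cell); reporter luminescence read 72 h later, data normalized against buffer-only and known inhibitor Salinomycin.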
A number is an active result; - = inactive; ? = inconclusive; . = not tested or not shown; ! = not active in a repeat; [ ] = remark or other dose.

SMILES | HCV inhibitor | LASV entry inh | FMDV antiviral | Marburg entry inh | HCMV inh
COc1ccccc1N(C)S(=O)(=O)c1ccc(C(=O)Nc2ncc(C)s2)cc1 | 14.1µM | ? | ? | - | ?
N#C/C(=C\c1ccc(O)c(O)c1)C(=O)NCCCCc1ccccc1 | . | . | - | . | .
COc1cccc(C(C(=O)NC(C)(C)C)N(Cc2ccco2)C(=O)CCC(=O)Nc2cc(C)on2)c1OC (stereo not given) | - | - | - | ? | -
Cc1ccc(C)c(C(=O)N2CCC(C3(c4ccccn4)NC(=O)N(CC4CCCO4)C3=O)CC2)c1 (stereo not given) | . | . | - | . | .
Cc1ccccc1N=Nc1ccc(O)c2ncccc12 | ? | ? | - | 5.6µM | -93
COc1cc(=O)n2c(c1C(=O)NC(C)c1ccco1)CCN(C(=O)c1[nH]c(C)cc1C)CC2 (stereo not given) | . | . | - | . | .
C/C(N)=C(/C#N)C(=O)CSc1cc(Cl)ccc1Cl | - | - | - | - | -
O=C(N/N=C/c1ccccc1C(=O)O)c1ccccc1Br | - | - | - | - | -
COc1ccc(OCC2c3cc(OC)c(OC)cc3CCN2C(=O)c2ccc(F)cc2)cc1 (stereo not given) | . | - | - | . | -
COCCn1ccc2c(OCC(=O)NCCc3ccccc3)cccc2c1=O | 10µM | ? | - | - | -
Cn1nc(-c2ccc(C(=O)Nc3cccc(C(F)(F)F)c3)cc2)c2ccccc2c1=O | . | - | 22µM | ? | -
Cc1ccc(CCNC(=O)c2ccc(CS(=O)(=O)Cc3ccccc3F)o2)cc1 | ? | ? | ? | ? | -
CCCCN(C)C(=O)CN1C(=O)CCn2nc(-c3cn(C)c4ccccc34)cc21 | . | - | - | . | -
COc1ccccc1C(=O)N(Cc1nc(-c2cccc(C)c2)no1)C(C)C | . | ? | - | ? | -
CNC(=S)SCCOc1ccccc1C | - | - | - | - | -69
CCOC(=O)C1CCCN(C(c2ccccn2)c2c(C)[nH]c3ccccc23)C1 (stereo not given) | - | - | - | - | -87
CCOC(=O)c1c(NC(=O)CSc2nnc(-c3ccco3)o2)sc(C(C)=O)c1C | ? | - | ? | ? | -
CCOC(=O)c1c(-c2ccccc2)csc1NC(=O)c1cc(-c2ccc(Cl)cc2)on1 | . | - | - | - | -
CCN(CC)S(=O)(=O)c1ccc(/C=C/C(=O)Nc2ccc(F)c(F)c2F)cc1 | 1.41µM | ? | ? | ? | -64.1
CC(CCN1CCCCc2nc(C)c(C)cc21)=NO[C@H](C)c1cn([C@@H]2COC[C@@H]2O)nn1 | . | . | . | - | .
COc1ccc(-c2oc3ncnc(N)c3c2-c2ccc(NC(=O)Nc3cc(C(F)(F)F)ccc3F)cc2)cc1 | . | 11.2µM | . | . | .
COc1ccc(N(Cc2cc3ccccc3[nH]c2=O)C(=O)C2CCCO2)cc1 (stereo not given) | - | - | - | - | -64.7
CCNC1CCC(Nc2ccnc3cc(Cl)ccc23)CC1 (stereo not given) | 12.6µM | ? | - | ? | -
Cc1cccc(N(C)S(=O)(=O)c2ccc(-c3cc(C)no3)s2)c1 | - | ? | - | . | -74!
COc1ccc(-c2cc(C(=O)NCCc3ccccc3)c3c(-c4ccc(Cl)cc4)[nH]nc3n2)cc1 | . | - | - | . | -97.7
SMILES | HCV inhibitor | LASV entry inh | FMDV antiviral | Marburg entry inh | HCMV inh
Cc1cccc(CNC(=O)c2cnc3sc(N4CCOCC4)nn3c2=O)c1 | . | - | - | . | -
Oc1ccc(-c2n[nH]c(=S)n2-c2ccc3c(c2)OCCO3)c(O)c1 | - | ? | 2µM | ? | -101.1
CN(C)CCCCOc1ccc(Br)cc1Cl | 10µM | - | - | ? | -
O=C(Nc1cc(C(F)(F)F)ccc1F)C1CCC1 | - | - | - | - | -
O=C(/C=C\c1ccco1)Oc1cccc2cccnc12 | ? | - | - | ? | -
c1ccc(N2CCN(c3ccccc3)C2c2cccnc2)cc1 | - | - | 10µM | - | -
CC1CCc2nc3ncn(CC(=O)Nc4cccc(C#N)c4)c(=O)c3cc2C1 (stereo not given) | . | - | - | . | -
CCOc1ccc(C2CC(=O)Nc3nc(SCc4ccccc4C)[nH]c(=O)c32)cc1OC (stereo not given) | . | - | - | - | -102.4
Cc1ccccc1N=C1SC(CC(=O)Nc2ccc3ccccc3c2)C(=O)N1Cc1ccccn1 (stereo not given) | 10µM | 16.4µM | ? | ? | -
Clc1ccc(COC(Cn2ccnc2)c2ccc(Cl)cc2Cl)c(Cl)c1 (stereo not given) | ? | ? | ? | ? | -61!
CC(C)(C)NC(=O)COC(=O)c1c2c(nc3ccccc13)CCC2 | ? | - | - | - | -
Nc1ccc(C(=O)OCc2nc3c(ccc4ccccc43)[nH]2)cc1 | ? | 8.91µM | - | ? | -
COC(=O)N[C@H](C(C(=O)OC)=C(C)NCc1ccccc1)c1ccco1 | . | . | . | - | .
O=C(NCc1ccc(F)cc1)C(=O)NCC(c1cccs1)S(=O)(=O)c1cccs1 (stereo not given) | . | - | ? | . | -
COc1ccc(C(=O)Nc2cc3c4c(c2)CC(=O)N4CCC3)cc1 | 2.24µM | - | - | - | -
Cc1ccc(NC(=O)C2CCN(c3nc(-c4ccc(C(C)C)cc4)no3)CC2)c(Cl)c1 | . | ? | ? | . | -69.4
COc1ccc(OC)c(C2=Nn3c(nnc3-c3cc(C)[nH]n3)SC2)c1 | - | ? | - | ? | -
COc1cc(/C=C/[N+](=O)[O-])ccc1O | - | - | ? | - | -103.8
CC(C)N1CCC(=NNc2ccc(S(=O)(=O)N3CCOCC3)cc2[N+](=O)[O-])CC1 | - | - | - | - | ?
CCCC(c1nnnn1CS(=O)(=O)c1ccc(C)cc1)N1CCN(c2ccccc2)CC1 (stereo not given) | ? | 11.2µM | - | ? | -
Cc1ccc(C(=O)N(Cc2cc3cccc(C)c3nc2N2CCC(O)CC2)C2CC2)cc1 | . | . | - | . | .
CCOc1nc(-c2ccc(C)cc2)ccc1-c1noc(COC)n1 | 10µM | - | - | - | -
CCc1ccc(CNC(=O)c2c3c(nc4ccccc24)C(=O)N(C2CCCCC2)C3)cc1 | . | ? | - | . | -
CCn1c(CC(=O)Nc2ccc(Cl)c(Cl)c2)nnc1SCc1ccc(Cl)cc1 | - | - | - | - | -100
Cc1ccc(Nc2nc3c(c(=O)[nH]2)CCCC3)cc1 | ? | - | - | - | -
O=C(CSc1nc2ccccc2c(=O)n1Cc1ccco1)NCc1ccco1 | 10µM | - | . | - | -
